# According to the supplement of paper PMC8728848:
# Shown is part of a subset that was picked to be rich in the strongest signals.
# B1: CpGal16 (Clavelina picta) (protein)
# chain: MAKMITNYVGKRIECIMVATDMMSTVFSLASATGDLPFYINFRQRENSIVMNTRVHGKWQYEKSQSSGGMNFYEPFRLVVEVRPSVFKVTVSTMGEEDGITFNLQYSQITIKPDEIVAMHLGYCNLRSELLVTDL
# How the values were obtained:
# Assay in all cases: glycan array binding signal (z-score within array); higher = stronger binding
# Settings in all cases: glycan notation: IUPAC condensed, linker removed
# [1] = molecular target: Fuc(a1-2)Gal(b1-3)GlcNAc
# How it was run: (§1)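 The binding signal is a Z-score computed within each array and averaged over linkers. Arrays of the same protein sequence at different concentrations or buffers were also averaged together. Data originate from 3228 arrays in the Consortium for Functional Glycomics database, kept only where the protein sequence was available.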
# [2] = molecular target: Fuc(a1-2)Gal(b1-3)GlcNAc(b1-3)Gal(b1-4)Glc
# How it was run: as §1
# [3] = molecular target: Fuc(a1-2)Gal(b1-3)GlcNAc(b1-3)[Gal(b1-4)GlcNAc(b1-6)]Gal(b1-4)Glc
# How it was run: as §1
# [4] = molecular target: Fuc(a1-2)Gal(b1-3)[Fuc(a1-4)]GlcNAc(b1-2)Man(a1-3)[Fuc(a1-2)Gal(b1-3)[Fuc(a1-4)]GlcNAc(b1-2)Man(a1-6)]Man(b1-4)GlcNAc(b1-4)[Fuc(a1-6)]GlcNAc(b1-4)[Fuc(a1-6)]GlcNAc
# How it was run: as §1
# [5] = molecular target: Fuc(a1-2)Gal(b1-3)[Fuc(a1-4)]GlcNAc(b1-3)[Fuc(a1-3)[Gal(b1-4)]GlcNAc(b1-6)]Gal(b1-4)Glc
# How it was run: as §1
# [6] = molecular target: Fuc(a1-2)Gal(b1-4)Glc6S
# How it was run: as §1
# [7] = molecular target: Fuc(a1-2)[Gal(a1-3)]Gal(b1-4)GlcNAc
# How it was run: as §1
# [8] = molecular target: Fuc(a1-2)[Gal(a1-3)]Gal(b1-4)[Fuc(a1-3)]GlcNAc
# How it was run: as §1
# [9] = molecular target: Fuc(a1-2)[GalNAc(a1-3)]Gal(b1-3)GlcNAc(b1-6)GalNAc
# How it was run: as §1
# [10] = molecular target: Fuc(a1-2)[GalNAc(a1-3)]Gal(b1-4)GlcNAc(b1-2)Man(a1-3)[Fuc(a1-2)[GalNAc(a1-3)]Gal(b1-4)GlcNAc(b1-2)Man(a1-6)]Man(b1-4)GlcNAc(b1-4)[Fuc(a1-6)]GlcNAc
# How it was run: as §1
# [11] = molecular target: Fuc(a1-2)[GalNAc(a1-3)]Gal(b1-4)GlcNAc(b1-3)Gal(b1-4)GlcNAc
# How it was run: as §1
# [12] = molecular target: Fuc(a1-3)[Gal3S(b1-4)]GlcNAc6S
# How it was run: as §1
# [13] = molecular target: Gal(a1-3)Gal(b1-3)[Fuc(a1-4)]GlcNAc(b1-2)Man(a1-3)[Gal(a1-3)Gal(b1-3)[Fuc(a1-4)]GlcNAc(b1-2)Man(a1-6)]Man(b1-4)GlcNAc(b1-4)GlcNAc
# How it was run: as §1
# [14] = molecular target: Gal(b1-3)GlcNAc(b1-2)Man
# How it was run: as §1
# [15] = molecular target: Gal(b1-3)GlcNAc(b1-2)Man(a1-3)[GlcNAc(b1-4)][Gal(b1-3)GlcNAc(b1-2)Man(a1-6)]Man(b1-4)GlcNAc(b1-4)GlcNAc
# How it was run: as §1
# [16] = molecular target: Gal(b1-3)GlcNAc(b1-3)Gal(b1-4)GlcNAc(b1-2)Man(a1-3)[Gal(b1-3)GlcNAc(b1-3)Gal(b1-4)GlcNAc(b1-2)Man(a1-6)]Man(b1-4)GlcNAc(b1-4)GlcNAc
# How it was run: as §1
# [17] = molecular target: Gal(b1-3)GlcNAc(b1-3)Gal(b1-4)GlcNAc(b1-2)[Gal(b1-3)GlcNAc(b1-3)Gal(b1-4)GlcNAc(b1-6)]Man(a1-6)[Gal(b1-3)GlcNAc(b1-3)Gal(b1-4)GlcNAc(b1-2)Man(a1-3)]Man(b1-4)GlcNAc(b1-4)[Fuc(a1-6)]GlcNAc
# How it was run: as §1
# [18] = molecular target: Gal(b1-3)GlcNAc(b1-3)Gal(b1-4)GlcNAc(b1-3)Gal(b1-4)GlcNAc(b1-2)[Gal(b1-3)GlcNAc(b1-3)Gal(b1-4)GlcNAc(b1-3)Gal(b1-4)GlcNAc(b1-6)]Man(a1-6)[Gal(b1-3)GlcNAc(b1-3)Gal(b1-4)GlcNAc(b1-3)Gal(b1-4)GlcNAc(b1-2)Man(a1-3)]Man(b1-4)GlcNAc(b1-4)[Fuc(a1-6)]GlcNAc
# How it was run: as §1
# [19] = molecular target: Gal(b1-3)GlcNAc(b1-3)Gal(b1-4)[Fuc(a1-3)]GlcNAc(b1-6)[Gal(b1-3)GlcNAc(b1-3)]Gal(b1-4)Glc
# How it was run: as §1
# [20] = molecular target: Gal(b1-4)GlcNAc(b1-2)Man(a1-3)[GlcNAc(b1-4)][Gal(b1-4)GlcNAc(b1-2)Man(a1-6)]Man(b1-4)GlcNAc(b1-4)GlcNAc
# How it was run: as §1
# [21] = molecular target: Gal(b1-4)GlcNAc(b1-3)Gal(b1-4)GlcNAc(b1-3)Gal(b1-4)GlcNAc(b1-2)Man(a1-3)[Gal(b1-4)GlcNAc(b1-3)Gal(b1-4)GlcNAc(b1-3)Gal(b1-4)GlcNAc(b1-2)Man(a1-6)]Man(b1-4)GlcNAc(b1-4)[Fuc(a1-6)]GlcNAc
# How it was run: as §1
# [22] = molecular target: Gal(b1-4)GlcNAc(b1-3)Gal(b1-4)GlcNAc(b1-3)Gal(b1-4)GlcNAc(b1-2)[Gal(b1-4)GlcNAc(b1-3)Gal(b1-4)GlcNAc(b1-3)Gal(b1-4)GlcNAc(b1-6)]Man(a1-6)[Gal(b1-4)GlcNAc(b1-3)Gal(b1-4)GlcNAc(b1-3)Gal(b1-4)GlcNAc(b1-2)Man(a1-3)]Man(b1-4)GlcNAc(b1-4)[Fuc(a1-6)]GlcNAc
# How it was run: as §1
# [23] = molecular target: Gal(b1-4)GlcNAc(b1-3)Gal(b1-4)GlcNAc(b1-3)Gal(b1-4)GlcNAc(b1-3)Gal(b1-4)GlcNAc(b1-3)Gal(b1-4)GlcNAc(b1-2)Man(a1-3)[Gal(b1-4)GlcNAc(b1-3)Gal(b1-4)GlcNAc(b1-3)Gal(b1-4)GlcNAc(b1-3)Gal(b1-4)GlcNAc(b1-3)Gal(b1-4)GlcNAc(b1-2)Man(a1-6)]Man(b1-4)GlcNAc(b1-4)[Fuc(a1-6)]GlcNAc
# How it was run: as §1
binder,measurement,setting,value
B1,glycan array binding signal (z-score),[1],2.93
same,glycan array binding signal (z-score),[2],3.11
same,glycan array binding signal (z-score),[3],2.79
same,glycan array binding signal (z-score),[4],-0.402
same,glycan array binding signal (z-score),[5],-0.394
same,glycan array binding signal (z-score),[6],3.43
same,glycan array binding signal (z-score),[7],-0.113
same,glycan array binding signal (z-score),[8],-0.434
same,glycan array binding signal (z-score),[9],3.13
same,glycan array binding signal (z-score),[10],0.044
same,glycan array binding signal (z-score),[11],2.86
same,glycan array binding signal (z-score),[12],-0.265
same,glycan array binding signal (z-score),[13],-0.202
same,glycan array binding signal (z-score),[14],0.015
same,glycan array binding signal (z-score),[15],2.87
same,glycan array binding signal (z-score),[16],3.83
same,glycan array binding signal (z-score),[17],3.99
same,glycan array binding signal (z-score),[18],4.48
same,glycan array binding signal (z-score),[19],3.33
same,glycan array binding signal (z-score),[20],-0.358
same,glycan array binding signal (z-score),[21],0.953
same,glycan array binding signal (z-score),[22],1.44
same,glycan array binding signal (z-score),[23],1.28
